Bioassay records as filed in PubChem.
D1 agonist = activates the human D1 dopamine receptor; HEK293 T-REx D1 cells, calcium flux, agonist mode; 360,000 compounds, 1% hits; P21728; AID 504660; activation, % at 2 µM; in the data active = activation above about 30%; note: 0% is about no effect
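Agonism was scored from calcium flux recorded over 180 s (1 read/s) after pintool compound addition, following a 10-cycle baseline. Cells were inducible force-coupled HEK293 TREx D1, plated overnight at 30 C and loaded with no-wash calcium dye.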
D1 PAM = enhances dopamine response at the human D1 receptor; P21728; 360,000 compounds, 0.036% hits; HEK293 TREx D1 cells, calcium flux, dopamine EC20 potentiation; potentiation, % at 10 µM; in the data active = potentiation above about 30%; note: 0% is about no effect
D3 ag = agonists of human D3 dopamine receptor | P35462 | D3R DiscoveRx beta-arrestin cells, luminescence, 90 min | max activation, % | 410,000 compounds, 0.58% hits; in the data active = max activation above about 30%; note: 0% is about no effect
Target sequence (P35462 whole entry, looked up): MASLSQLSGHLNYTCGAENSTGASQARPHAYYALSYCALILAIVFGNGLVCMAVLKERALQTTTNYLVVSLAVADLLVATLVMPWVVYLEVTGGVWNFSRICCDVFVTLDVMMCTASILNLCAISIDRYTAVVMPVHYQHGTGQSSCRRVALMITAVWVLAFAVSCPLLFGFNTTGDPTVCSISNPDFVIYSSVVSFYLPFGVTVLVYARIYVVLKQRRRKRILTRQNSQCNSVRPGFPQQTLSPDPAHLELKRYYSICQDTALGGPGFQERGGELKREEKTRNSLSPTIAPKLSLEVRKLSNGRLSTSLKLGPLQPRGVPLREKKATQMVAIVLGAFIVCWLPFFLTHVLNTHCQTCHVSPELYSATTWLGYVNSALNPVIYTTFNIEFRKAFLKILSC
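Cells at 1500/well, incubated overnight, then treated with pinned compounds (dopamine as control) for 90 min at 37 degrees C. DiscoveRx reagent added for 30 - 60 minutes at room temperature; luminescence read.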
DRD3 antagonist = D3 dopamine receptor (human) antagonism. P35462. D3R cells, DiscoveRx beta-arrestin luminescence, antagonist mode; stronger effect = lower value. max response, negative = inhibition, %. 360,000 compounds, 2.5% hits. AID 652054; in the data active = max response below about -50%; inconclusive = no clear call, values can overlap the other calls; note: % is set by controls: 0 for no effect and ±100 for the full control effect
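Cells expressing the human receptor were seeded at 1500 cells/well, incubated overnight at 37 degrees C in 5% CO2, then exposed to library compounds with dopamine controls for 90 minutes at 37 degrees C before luminescent detection.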
D1 antag = antagonists of human D1 dopamine receptor; P21728; HEK293 TREx D1 cells, calcium flux, dopamine EC80; stronger effect = lower value; activity change, negative = inhibition, % at 10 µM; 360,000 compounds, 3.2% hits; AID 504652; in the data active = activity change below about -30%; note: % is set by controls: 0 for no effect and ±100 for the full control effect
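Kinetic fluorescence of a calcium dye serves as the read-out. D1-expressing Hek293 Trex cells, induced overnight at 30 C, are exposed to compound for 180 s before an EC80 dopamine addition, then read 180 s further.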
* hit, by the source's call; ? = inconclusive; nt = not tested or not shown. In the library only some 6% were active in any assay of this set; here they are far more common.

SMILES	D1 agonist	D1 PAM	D3 ag	DRD3 antagonist	D1 antag
c1ccc(CNc2ncnc3c2cnn3-c2ccccc2)cc1	3	-4	0	?	-3
CCC[n+]1c2ccccc2cc2ccccc21	1	2	-17	?	14
O=C(Nc1cc2ccc(O)cc2oc1=O)c1ccc(F)cc1	3	-1	-12	nt	-7
CC1CCCC(NC(=O)CSc2n[nH]c(=O)n2Cc2ccccc2)C1C (configuration not stated)	nt	nt	48*	-4	nt
Cc1ccc(S(=O)(=O)Nc2ccccc2OC(C(=O)OC(C)(C)C)C(=O)OC(C)(C)C)cc1	nt	nt	-4	-11	nt
Cn1c(=O)c2c(-c3ccccc3Cl)n(-c3cc(Cl)ccc3O)cc2n(C)c1=O	43*	0	-7	nt	5
CCCCC(=O)N(C)c1c(C)nc2ccc(C(=O)NCCN(C)C)cn12	nt	nt	3	7	nt
CCOC(=O)N1C(=O)[C@](c2ccc(Cl)cc2)(C(C)C)N1C(=O)OCC	5	-1	-40	-12	8
Nc1cnc(-c2ccccc2)nc1Cl	0	-5	-9	21	-39*
O=C(Nc1ccc(C(=O)NCCCN2CCN(c3ccccc3)CC2)cc1)C1=CSCCO1	36*	-7	-7	-73*	-39*
Cc1c(NS(C)(=O)=O)cccc1-c1nc2cccnc2s1	1	-5	1	-51*	3
COc1ccccc1NC(=O)CSc1nnc2c3ccccc3n(C)c2n1	0	-6	10	nt	2
Cc1ccc(N(C)C(CNS(=O)(=O)c2ccccc2)c2ccccc2)cc1 (configuration not stated)	3	-1	1	nt	-48*
O=C(CCC(=O)OCC(=O)c1ccc(Cl)cc1)Nc1ccc(Oc2ccccc2)cc1	7	-3	-5	nt	-4
CC(=O)N1CCN(C(C(=O)Nc2c(C)cccc2C)c2cccc(F)c2)CC1 (configuration not stated)	nt	nt	1	1	nt
COc1cccc(CNc2nc3cc(-c4ccc(OC)c(OC)c4)sc3c(=O)n2C)c1	nt	nt	40*	39	nt
Cc1ccc(S(=O)(=O)N2CCCCC2)cc1NCC(=O)Nc1ccc(Br)cc1F	nt	nt	17	95	nt
CCOc1ccc(-c2ccc(NS(=O)(=O)c3cc(C)c(C)cc3C)cc2)nn1	3	-2	-5	nt	16
CC(Sc1ncnc2ccccc12)C(=O)Nc1ccc2c(c1)OCO2 (configuration not stated)	7	-13	1	-15	-33*
CN(C)CCN1CCN(C(c2ccnc3ccccc23)c2nnnn2-c2ccc3c(c2)OCCO3)CC1 (configuration not stated)	nt	nt	-13	0	nt
O=C(Nc1ccc2nc(-c3ccc4nc[nH]c4c3)[nH]c2c1)c1cccs1	5	-7	-5	-69*	-7
Cc1cccc(NC(=O)C2CCCN(S(=O)(=O)c3c(C)n[nH]c3C)C2)c1 (configuration not stated)	0	-2	-18	nt	6
COc1cccc2cc(C(=O)NCc3ccccn3)c(=O)oc12	0	-3	-4	4	-49*
CN(N=O)C(=O)N[C@@H]1[C@@H](O)[C@H](O)[C@@H](CO)O[C@@H]1O	nt	nt	2	nt	nt
O=C(C1CCCN(Cc2ccccc2Br)C1)N1CCCCC1 (configuration not stated)	2	-2	-6	-85*	7
SMILES	D1 agonist	D1 PAM	D3 ag	DRD3 antagonist	D1 antag
O=C(OCc1ccccc1)C1CCN(S(=O)(=O)c2cccs2)CC1	nt	nt	2	9	nt
CCC(C)(C)n1nnnc1C(c1cc2ccc(OC)cc2[nH]c1=O)N1CCCCC1 (configuration not stated)	0	-2	0	-23	6
Cc1c(-c2nc(-c3ccc4c(c3)[nH]c(=O)n4C)no2)cccc1[N+](=O)[O-]	1	-5	4	nt	2
COc1cccc(COc2ccccc2C2Nc3ccc(Br)cc3C(=O)N2NC(=O)c2ccncc2)c1 (configuration not stated)	4	-8	-22	-55*	11
O=C1C2C3C=CC(C3)C2C(=O)N1/N=C/c1cc(Br)cc([N+](=O)[O-])c1O (configuration not stated)	8	-11	-17	-68*	-10
FC(F)(F)C(F)(F)C(F)(F)C(F)(F)C(F)(F)C(F)(F)C(F)(F)C(F)(F)Br	nt	nt	4	nt	nt
CCc1cc(C(=O)NNC(=S)NCC2CCCO2)cs1 (configuration not stated)	1	5	-2	-53*	-1
O=C1C2C(c3cccc(/C=C/c4ccccc4)c3)CC=CC2C(c2ccc3ccccc3c2)N1Cc1ccccc1 (configuration not stated)	5	-2	0	29	-42*
CC(=O)N1CCc2cc(S(=O)(=O)NC(CC(C)C)C(=O)NCc3ccccc3Cl)ccc21 (configuration not stated)	1	0	7	nt	14
Cc1ccc(CCNS(=O)(=O)c2ccc3c(c2)C(C(C)C)C(=O)N3)cc1 (configuration not stated)	14	-2	-7	nt	4
Cc1cc2nn(-c3ccc(F)cc3)nc2cc1NC(=O)c1cccc([N+](=O)[O-])c1C	0	-3	5	nt	2
Cc1ccc(SCc2cc(-c3ccc(Cl)cc3)no2)cc1	36*	-2	0	15	-4
C=CCc1ccccc1OCC(O)CN1CCN(c2ccccc2)CC1 (configuration not stated)	-3	0	6	nt	-39*
Cc1cc(OCCCCNC(C)C)cc(C(C)C)c1	7	2	-13	-69*	-3
CCC(=O)c1ccc(OC(=O)Cc2ccc(OC)cc2)cc1	2	-9	1	6	-33*
O=C(Nc1nc2ccccc2n1CCOc1ccc(Cl)cc1)c1ccco1	4	-2	-7	3	-1
c1ccc(-n2nnnc2NCCc2c[nH]c3ccccc23)cc1	2	-5	-3	-52*	-13
CCOc1ccc(N/C(C)=C/C(=O)c2ccc3c(c2)OCCO3)cc1	7	3	33*	12	-2
OC(CNC1CCCc2ccccc21)COc1c(Cl)cccc1Cl (configuration not stated)	27	3	-24	-78*	8
COc1ccccc1N1CCN(C(c2cccs2)c2nnnn2C2CCCC2)CC1 (configuration not stated)	1	-5	-13	14	-35*
Cc1cccc(-c2cc(N3CCCN(C)CC3)n3nccc3n2)c1	nt	nt	-18	?	nt
Cc1cc(OCC(=O)Nc2ccc(S(=O)(=O)N3CCN(C)CC3)cc2)ccc1Cl	1	0	-4	11	34
COC(=O)c1cc(OC)c(OC)cc1NC(=S)N1CCN(Cc2ccccc2)CC1	-1	-4	-8	10	-32*
O=C(NCCCCc1ccccc1)C1CC(c2ccccc2C(F)(F)F)=NO1 (configuration not stated)	12	-1	5	11	-6
